In the supplement of paper PMC4466140:

What was measured:
Assay in all cases: SPOT peptide array binding signal intensity (averaged, normalized) (arbitrary units (background-subtracted, floor 0; scale differs between SH3 domains)); higher = stronger binding of the SH3 domain to the peptide
[1] = biological target: AgAbp1
Procedure, shortened: (§1)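 GST-fused SH3 domains from four yeast species were expressed in E. coli BL21(DE3), purified on glutathione Sepharose and incubated at 10 μg/ml overnight at 4°C in TBS-based blocking buffer on cellulose membranes carrying synthetic 15-mer peptides, with cysteines replaced by serines. Bound protein was detected with anti-GST antibody, an HRP anti-mouse secondary and luminol, then imaged and quantified with Genespotter. Binding signal is the normalized, background-subtracted spot intensity averaged over replicates, in arbitrary units that differ between domains.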

[2] = biological target: AgBbc1
Procedure, shortened: as §1

[3] = biological target: AgBem1-D1
Procedure, shortened: as §1

[4] = biological target: AgBzz1-D1
Procedure, shortened: as §1

[5] = biological target: AgBzz1-D2
Procedure, shortened: as §1

[6] = biological target: AgCyk3
Procedure, shortened: as §1

[7] = biological target: AgFus1
Procedure, shortened: as §1

[8] = biological target: AgHof1
Procedure, shortened: as §1

[9] = biological target: AgHse1
Procedure, shortened: as §1

[10] = biological target: AgLsb1
Procedure, shortened: as §1

[11] = biological target: AgLsb4
Procedure, shortened: as §1

[12] = biological target: AgMyo5
Procedure, shortened: as §1

[13] = biological target: AgNbp2
Procedure, shortened: as §1

[14] = biological target: AgRvs167
Procedure, shortened: as §1

[15] = biological target: AgSho1
Procedure, shortened: as §1

[16] = biological target: AgSla1-D1-D2
Procedure, shortened: as §1

[17] = biological target: AgSla1-D3
Procedure, shortened: as §1

[18] = biological target: CaAbp1-D1
Procedure, shortened: as §1

[19] = biological target: CaAbp1-D2
Procedure, shortened: as §1

[20] = biological target: CaBbc1
Procedure, shortened: as §1

[21] = biological target: CaBem1-D1
Procedure, shortened: as §1

[22] = biological target: CaBzz1-D1
Procedure, shortened: as §1

[23] = biological target: CaBzz1-D2
Procedure, shortened: as §1

[24] = biological target: CaCyk3
Procedure, shortened: as §1

[25] = biological target: CaFus1
Procedure, shortened: as §1

[26] = biological target: CaHof1
Procedure, shortened: as §1

[27] = biological target: CaHse1
Procedure, shortened: as §1

[28] = biological target: CaLsb1
Procedure, shortened: as §1

[29] = biological target: CaLsb4
Procedure, shortened: as §1

[30] = biological target: CaMyo5
Procedure, shortened: as §1

[31] = biological target: CaNbp2
Procedure, shortened: as §1

[32] = biological target: CaRvs167
Procedure, shortened: as §1

[33] = biological target: CaRvs167-3
Procedure, shortened: as §1

[34] = biological target: CaSho1
Procedure, shortened: as §1

[35] = biological target: CaSla1-D1-D2
Procedure, shortened: as §1

[36] = biological target: CaSla1-D3
Procedure, shortened: as §1

[37] = biological target: ScAbp1
Procedure, shortened: as §1

[38] = biological target: ScBbc1
Procedure, shortened: as §1

[39] = biological target: ScBem1-D1
Procedure, shortened: as §1

[40] = biological target: ScBzz1-D1
Procedure, shortened: as §1

[41] = biological target: ScBzz1-D2
Procedure, shortened: as §1

[42] = biological target: ScCyk3
Procedure, shortened: as §1

[43] = biological target: ScFus1
Procedure, shortened: as §1

[44] = biological target: ScHof1
Procedure, shortened: as §1

[45] = biological target: ScHse1
Procedure, shortened: as §1

[46] = biological target: ScLsb1
Procedure, shortened: as §1

[47] = biological target: ScLsb2
Procedure, shortened: as §1

[48] = biological target: ScLsb3
Procedure, shortened: as §1

[49] = biological target: ScLsb4
Procedure, shortened: as §1

[50] = biological target: ScMyo3
Procedure, shortened: as §1

[51] = biological target: ScMyo5
Procedure, shortened: as §1

[52] = biological target: ScNbp2
Procedure, shortened: as §1

[53] = biological target: ScPex13
Procedure, shortened: as §1

[54] = biological target: ScRvs167
Procedure, shortened: as §1

[55] = biological target: ScSho1
Procedure, shortened: as §1

[56] = biological target: ScSla1-D1-D2
Procedure, shortened: as §1

[57] = biological target: ScSla1-D3
Procedure, shortened: as §1

[58] = biological target: SpAbp1-D1
Procedure, shortened: as §1

[59] = biological target: SpBbc1
Procedure, shortened: as §1

[60] = biological target: SpBzz1-D1
Procedure, shortened: as §1

[61] = biological target: SpBzz1-D2
Procedure, shortened: as §1

[62] = biological target: SpCyk3
Procedure, shortened: as §1

[63] = biological target: SpHof1
Procedure, shortened: as §1

[64] = biological target: SpHof1-2
Procedure, shortened: as §1

[65] = biological target: SpHof1-3
Procedure, shortened: as §1

[66] = biological target: SpHse1
Procedure, shortened: as §1

[67] = biological target: SpLsb1
Procedure, shortened: as §1

[68] = biological target: SpLsb4
Procedure, shortened: as §1

[69] = biological target: SpMyo1
Procedure, shortened: as §1

[70] = biological target: SpNbp2
Procedure, shortened: as §1

[71] = biological target: SpPex13
Procedure, shortened: as §1

[72] = biological target: SpRvs167
Procedure, shortened: as §1

[73] = biological target: SpSla1-D1-D2
Procedure, shortened: as §1

[74] = biological target: SpSla1-D3
Procedure, shortened: as §1

B1: unnamed (peptide)
chain: LRWRHKFFLPAIAAI
[1]
  SPOT peptide array binding signal intensity: 73
[2]
  SPOT peptide array binding signal intensity: 14.2
[3]
  SPOT peptide array binding signal intensity: 52.5
[4]
  SPOT peptide array binding signal intensity: ≤ 0
[5]
  SPOT peptide array binding signal intensity: ≤ 0
[6]
  SPOT peptide array binding signal intensity: 0.5
[7]
  SPOT peptide array binding signal intensity: 299
[8]
  SPOT peptide array binding signal intensity: 9.38
[9]
  SPOT peptide array binding signal intensity: 979
[10]
  SPOT peptide array binding signal intensity: ≤ 0
[11]
  SPOT peptide array binding signal intensity: 18.8
[12]
  SPOT peptide array binding signal intensity: ≤ 0
[13]
  SPOT peptide array binding signal intensity: 14.8
[14]
  SPOT peptide array binding signal intensity: 1.17
[15]
  SPOT peptide array binding signal intensity: 32
[16]
  SPOT peptide array binding signal intensity: 2.5
[17]
  SPOT peptide array binding signal intensity: 2.25
[18]
  SPOT peptide array binding signal intensity: 312
[19]
  SPOT peptide array binding signal intensity: 422
[20]
  SPOT peptide array binding signal intensity: 13
[21]
  SPOT peptide array binding signal intensity: 4.5
[22]
  SPOT peptide array binding signal intensity: 23.2
[23]
  SPOT peptide array binding signal intensity: 0.25
[24]
  SPOT peptide array binding signal intensity: 1.5
[25]
  SPOT peptide array binding signal intensity: 728
[26]
  SPOT peptide array binding signal intensity: ≤ 0
[27]
  SPOT peptide array binding signal intensity: 28.5
[28]
  SPOT peptide array binding signal intensity: 0.25
[29]
  SPOT peptide array binding signal intensity: 2.5
[30]
  SPOT peptide array binding signal intensity: 4
[31]
  SPOT peptide array binding signal intensity: 116
[32]
  SPOT peptide array binding signal intensity: 12.8
[33]
  SPOT peptide array binding signal intensity: 24
[34]
  SPOT peptide array binding signal intensity: 228
[35]
  SPOT peptide array binding signal intensity: ≤ 0
[36]
  SPOT peptide array binding signal intensity: 3.12
[37]
  SPOT peptide array binding signal intensity: 53.5
[38]
  SPOT peptide array binding signal intensity: 0.875
[39]
  SPOT peptide array binding signal intensity: 9.5
[40]
  SPOT peptide array binding signal intensity: 4.5
[41]
  SPOT peptide array binding signal intensity: 14.2
[42]
  SPOT peptide array binding signal intensity: 18.5
[43]
  SPOT peptide array binding signal intensity: 209
[44]
  SPOT peptide array binding signal intensity: 1.25
[45]
  SPOT peptide array binding signal intensity: 1040
[46]
  SPOT peptide array binding signal intensity: 0.25
[47]
  SPOT peptide array binding signal intensity: ≤ 0
[48]
  SPOT peptide array binding signal intensity: ≤ 0
[49]
  SPOT peptide array binding signal intensity: 4.25
[50]
  SPOT peptide array binding signal intensity: ≤ 0
[51]
  SPOT peptide array binding signal intensity: ≤ 0
[52]
  SPOT peptide array binding signal intensity: 20.2
[53]
  SPOT peptide array binding signal intensity: ≤ 0
[54]
  SPOT peptide array binding signal intensity: 1.5
[55]
  SPOT peptide array binding signal intensity: 759
[56]
  SPOT peptide array binding signal intensity: ≤ 0
[57]
  SPOT peptide array binding signal intensity: ≤ 0
[58]
  SPOT peptide array binding signal intensity: 166
[59]
  SPOT peptide array binding signal intensity: 1.75
[60]
  SPOT peptide array binding signal intensity: ≤ 0
[61]
  SPOT peptide array binding signal intensity: ≤ 0
[62]
  SPOT peptide array binding signal intensity: 1
[63]
  SPOT peptide array binding signal intensity: 33.1
[64]
  SPOT peptide array binding signal intensity: 2.25
[65]
  SPOT peptide array binding signal intensity: 830
[66]
  SPOT peptide array binding signal intensity: 667
[67]
  SPOT peptide array binding signal intensity: ≤ 0
[68]
  SPOT peptide array binding signal intensity: 21.2
[69]
  SPOT peptide array binding signal intensity: ≤ 0
[70]
  SPOT peptide array binding signal intensity: 41.8
[71]
  SPOT peptide array binding signal intensity: 6.25
[72]
  SPOT peptide array binding signal intensity: 1
[73]
  SPOT peptide array binding signal intensity: 2
[74]
  SPOT peptide array binding signal intensity: ≤ 0
